Our source for the growth values is PubChem BioAssay (NCI).

SMILES strings stand for the structures. The panel holds about 83,000 compounds, 20% with a hit somewhere; the sample as a whole holds those more often.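 A percent growth of 40 corresponds to 60% growth inhibition; 0 means no net growth; -100 means all cells died. Active threshold: below 10.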 A number with no mark means an inactive call. Calls of active or inactive are those of the source.

Common to all, as to test: NCI-60 one-dose screen, 48 h (100 = growth as untreated, 0 = no growth, -100 = all killed)
What all share (conditions): 10 µM unless noted

Test [1] relates to HCT-15 colon.
Test [2] concerns HT29 colon.
The subject of test [3] is SNB-75 CNS.
The subject of test [4] is SNB-19 CNS.
Test [5] deals with U251 CNS.
In test [6] the test system is PC-3 prostate.
Test [7] deals with SK-MEL-5 melanoma.
The test system of test [8] is UACC-62 melanoma.
The test system of test [9] is LOX IMVI melanoma.
In test [10] the test system is SK-MEL-28 melanoma.

For `CC1CCc2c(sc3nc(SCC(=O)N/N=C/c4ccc(Cl)cc4)n(-c4ccccc4)c(=O)c23)C1` (stereo not given), the growth was 96.3% in [1]; 107% in test [2]; 98.5% in test [3]; 81.6% in test [4]; 93.9% in test [5]; 95.3% in test [6]. Moreover, the growth in test [7] is 104%; in [8], 92.8%; in [9], 84.1%; in test [10], 102%.
For `O=C(/C=C/c1cccc(O)c1)c1ccc(O)cc1`, the growth is 49.6% in test [1]; 80.7% in test [2]; 103% in test [3]; 74.9% in [4]; 43.3% in [5]; 65.3% in [6]. Further, the growth in test [7] was 96.9%; in [8] it was 80%; in test [9], 32.2%; in test [10], 101%.
Turning to `CN1CCN(Cc2ccc(NC(=O)c3cncc(C#Cc4cnc5ccc(O[C@H]6CCOC6)nn45)c3)cc2C(F)(F)F)CC1`, the growth in test [1] was -49.3% (active); in [2], -67.8% (active); in test [3], -95.9% (active); in [4] it was -69.2% (active); in test [5], -85.4% (active); in [6], -9.05% (active). In addition, the growth in test [7] was -95.2% (active); in test [8], -45.3% (active); in test [9], -88.1% (active); in test [10], -80.3% (active).
Turning to `O=C(NNc1nc2cc(F)ccc2n2cncc12)c1cnccn1`, the growth is 27.9% in test [1]; 33.1% in test [2]; 75.1% in [3]; 33.7% in test [4]; 29.8% in test [5]; 44.6% in test [6]. Moreover, the growth in [7] is -11.6% (active); in test [8], 17.5%; in test [9], 13.7%; in test [10], 26%.
Regarding `CN1C(=O)N(C)C2C1NN=c1s/c(=C\c3ccccn3)c(=O)n12` (stereo not given), the growth was 79.4% in test [1]; 102% in test [2]; 93% in [3]; 96.8% in [4]; 101% in test [5]; 94.8% in test [6]. Besides, the growth is 102% in [7], 90.6% in test [8], 100% in test [9] and 107% in test [10].
On to `COc1cc(-c2noc(C[C@@H](NC(=O)OCc3ccccc3)C(C)C)n2)cc(OC)c1OC`, for which the growth was 97.4% in test [1]; 104% in test [2]; 76.3% in [3]; 89.6% in [4]; 98.4% in test [5]; 97% in [6]. The growth in test [7] was 99.3%; in test [8], 88.4%; in test [9], 101%; in test [10], 100%.
Regarding `COc1ccc(C(=O)c2c(N)c(C#N)cn2-c2cccc(OC)c2)cc1`, the growth is 19.8% in test [1]; 7.88% (active) in test [2]; -23.4% (active) in test [3]; 26.8% in test [4]; 33.8% in test [5]; 33.9% in test [6]. For the same compound, the growth in [7] was 35.1%; in test [8], 18.8%; in [9] it was 37.9%; in test [10] it was 45.8%.
Turning to `C#C[C@]1(O)CC[C@H]2[C@@H]3CC=C4c5sc(-c6ccccn6)nc5CC[C@]4(C)[C@H]3CC[C@@]21C`, the growth in test [1] is 68.9%; in test [2], 68.2%; in test [3], 37.4%; in test [4], 72.4%; in [5], 51.1%; in [6], 51.9%. Besides, the growth in test [7] was 91%; in test [8], 67.6%; in test [9], 62.9%; in test [10], 44.3%.
`COc1cc(C(=O)c2cc(C(C)=O)c3c4ccccc4ccn23)cc(OC)c1OC`: the growth in test [1] was 28.5%; in test [2], 39.6%; in test [3] it was 45.3%; in [4], 64.3%; in [5] it was 73.6%; in [6], 48.1%. Also, the growth was 22.9% in [7], 38% in [8], 58.4% in [9] and 80.9% in test [10].
On to `c1ccc(-c2c(-c3ccccc3)[n+](Cc3ccc4ccccc4c3)c(-c3ccccc3)n2Cc2ccc3ccccc3c2)cc1`, for which the growth in test [1] is -81.7% (active); in test [2] it was -70.1% (active); in test [3] it was -78.4% (active); in test [4], -94.9% (active); in test [5], -78.8% (active); in test [6] it was -87.3% (active). The growth in test [7] was -99.1% (active); in test [8], -88.6% (active); in test [9], -89.8% (active); in [10] it was -93.3% (active).
Regarding `CC(=O)c1ccc(NC(=O)COc2ccc(C3SCC(=O)N3c3ccc(Br)cc3)cc2)cc1` (stereo not given), the growth was 98.4% in test [1]; 107% in [2]; 100% in [3]; 95.2% in test [4]; 100% in test [5]; 91.6% in test [6]. For the same compound, the growth in test [7] is 96.4%; in test [8], 79.5%; in test [9], 92.1%; in test [10], 104%.
Consider `CN(C)c1ccc(/C=N/Nc2nc(N/N=C/c3ccc(N(C)C)cc3)nc(N3CCOCC3)n2)cc1`, for which the growth was 22.4% in [1]; 102% in [2]; 87.4% in test [3]; 91.3% in test [4]; 44.3% in test [5]; 87.7% in test [6]. For the same compound, the growth is 100% in [7], 97.8% in [8], 87.7% in test [9] and 106% in test [10].
For the compound `Cc1ccc(-c2nnc3sc(C4=Cc5ccccc5OC=C4)nn23)cc1`, the growth in [1] was 92.9%; in test [2], 101%; in test [3] it was 79.1%; in test [4], 92.1%; in test [5] it was 96.6%; in test [6], 96.7%. Also, the growth is 92.2% in test [7], 91.6% in test [8], 116% in test [9] and 97.1% in [10].
For the compound `CC(C)(C)n1nnnc1C(Nc1nccs1)c1cc2cccc3ccc4cccc1c4c32` (stereo not given), the growth was 93.2% in test [1]; 104% in test [2]; 95.7% in test [3]; 88.8% in test [4]; 89.3% in test [5]; 90.1% in test [6]. For the same compound, the growth in test [7] was 94%; in test [8] it was 48.8%; in test [9] it was 96.3%; in test [10], 101%.
With `Cc1ccc(-n2cc(/C=C/C(=O)c3ccc(S(C)(=O)=O)cc3)c(-c3ccc(S(C)(=O)=O)cc3)n2)cc1`, the growth was 37.6% in test [1]; 70.5% in [2]; 102% in test [3]; 89.8% in test [4]; 95.6% in test [5]; 86.6% in [6]. The growth in test [7] is 94.4%; in [8], 78.1%; in [9] it was 74.5%; in test [10] it was 92.9%.
With `IP(CCCCCCCCCCSc1n(Cc2ccc3ccccc3c2)c(-c2ccccc2)c(-c2ccccc2)[n+]1Cc1ccc2ccccc2c1)(c1ccccc1)(c1ccccc1)c1ccccc1`, the growth was -68.3% (active) in test [1]; -59.4% (active) in test [2]; -52.6% (active) in [3]; -84.8% (active) in test [4]; -68.5% (active) in [5]; -80.4% (active) in test [6]. Besides, the growth in [7] is -98.3% (active); in test [8], -73.6% (active); in test [9], -78.1% (active); in test [10], -83.7% (active).
